From PubChem BioAssay AID1211 (NMMLSC, 2008)
The source made the active and inactive calls. The rule behind the calls is not given here.

Biological target: Estrogen receptor (Homo sapiens) (UniProt P03372)
Assay: ERalpha ligand binders by competition, primary screen, cell-based, Cos7 ERalpha-GFP, flow cytometry (AID 1211);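 note: 0% = DMSO vehicle wells and 100% = no E2-Alexa633 signal left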
Conditions: fluorescent ligand competition, at 10 µM, stronger effect = higher value

Chain of Estrogen receptor (Homo sapiens) (P03372 whole entry, looked up): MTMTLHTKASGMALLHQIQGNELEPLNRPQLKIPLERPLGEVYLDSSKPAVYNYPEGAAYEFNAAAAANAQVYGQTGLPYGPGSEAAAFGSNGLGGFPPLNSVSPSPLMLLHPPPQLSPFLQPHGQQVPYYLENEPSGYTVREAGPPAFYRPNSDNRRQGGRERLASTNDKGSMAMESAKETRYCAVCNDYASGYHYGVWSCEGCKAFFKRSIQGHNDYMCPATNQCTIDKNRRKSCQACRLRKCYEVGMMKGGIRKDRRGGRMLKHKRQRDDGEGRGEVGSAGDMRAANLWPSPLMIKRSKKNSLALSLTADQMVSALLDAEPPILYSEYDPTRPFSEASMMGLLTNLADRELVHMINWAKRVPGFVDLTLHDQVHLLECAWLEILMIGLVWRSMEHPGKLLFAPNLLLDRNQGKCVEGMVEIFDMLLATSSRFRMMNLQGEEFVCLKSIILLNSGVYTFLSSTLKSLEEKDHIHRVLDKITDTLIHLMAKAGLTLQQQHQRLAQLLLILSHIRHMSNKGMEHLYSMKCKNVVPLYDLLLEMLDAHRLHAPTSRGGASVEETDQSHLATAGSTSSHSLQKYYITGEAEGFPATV

SMILES	inhibition of ligand binding
O=C(c1cc2ncc(Br)cn2n1)N1CCN(C(=O)c2ccco2)CC1	2% (inactive)
Cc1cc2oc(=O)cc(COC(=O)c3n[nH]c4ccccc34)c2cc1C	53% (inactive)
CC(C)(C)NC(=O)c1ccc2c(c1)C1C3CCC(C3)C1C(c1ccccc1)N2 (centres undefined)	70% (active)
COC1=C/C(=C/c2c(N)n3cc(C)sc3nc2=O)C=CC1=O	34% (inactive)
O=C(CSc1ccc(Cl)cc1)c1ccco1	42% (inactive)
O=c1c(OC2OC(CO)C(O)C(O)C2O)c(-c2ccc(O)c(O)c2)oc2cc(O)cc(O)c12 (centres undefined)	39% (inactive)
CCc1nc2sc3ccccc3c(=O)c2c(=O)n1Cc1ccco1	0% (inactive)
COc1ccc2c(c1)c(=O)oc1cc3oc(C)c(C)c3cc12	3% (inactive)
Cc1ccc2c(c1)c(=O)c1c3n2CCN(C(=O)CCl)C3CC1 (centres undefined)	21% (inactive)
COc1ccc(-c2nc3ccc([N+](=O)[O-])cc3o2)cc1	28% (inactive)
Oc1ccc(-c2cn3c(n2)SCC3)cc1O	19% (inactive)
Cc1nc2sccn2c1-c1nc(-c2cc3ccccc3o2)cs1	4% (inactive)
Nc1c(Cl)cc(Cl)cc1C(=O)OCC(=O)NC1CC1	52% (inactive)
Oc1ccc(-c2nccc(-c3cccs3)n2)cc1	40% (inactive)
Cc1cc(N)ccc1N=Nc1c(C)n(C)n(-c2ccccc2)c1=O	44% (inactive)
CCC(=O)Oc1ccc(/C(CC)=C(\CC)c2ccc(OC(=O)CC)cc2)cc1	77% (active)
CCC(=O)Oc1ccc(C(CC)C(CC)c2ccc(OC(=O)CC)cc2)cc1 (centres undefined)	80% (active)
O=C(O)C1Nc2c(O)cc(Cl)c([N+](=O)[O-])c2C2C=CCC12 (centres undefined)	50% (inactive)
Nc1ccc(-c2nc3ccc(C(=O)O)cc3s2)cc1	0% (inactive)
O=S(=O)(c1cccc(-c2cn3cccnc3n2)c1)N1CCCCCC1	25% (inactive)
Cc1ccc(Cn2c(NC(=O)c3ccco3)nc3ccccc32)cc1	29% (inactive)

Same assay, conditions: fluorescent ligand competition, binding inhibition, at 0.1 µM, stronger effect = higher value

SMILES	inhibition of ligand binding [%]
C/C(N)=C(/C#N)C(=O)CSc1nnc(Cc2ccccc2F)n1N	3
COc1cc(-c2nc3ccc4ccccc4c3c3c2CCC3)cc(OC)c1O	30
Cc1c(N=Cc2ccc(O)c(Br)c2)cccc1[N+](=O)[O-]	23
C[C@]12CC[C@@H]3c4ccc(O)cc4C(=O)C[C@H]3[C@@H]1CC[C@@H]2O	88
NC(=O)c1c(NC(=O)c2cc3ccccc3o2)sc2c1CCC2	5
Cc1noc(C)c1COC(=O)c1cc2c3ccccc3n(C)c2s1	33
CCCCn1c(NC(=O)CC)c(C#N)c2nc3ccccc3nc21	40
COc1cc2c(cc1O)C(Cc1ccc(O)cc1)NCC2 (centres undefined)	8
CCc1ccc2[nH]c(=O)c(C3C(C#N)=C(N)Oc4c3ccc3cccnc43)cc2c1 (centres undefined)	37
Oc1ccc(/C=N/n2c(-c3ccco3)csc2=Nc2cccnc2)c(O)c1	21
NC(=O)c1ccsc1NC(=O)COC(=O)Cc1ccsc1	29
COc1ccc(N2C(=O)c3ccccc3NC2c2ccc(OC)c(COc3ccccn3)c2)cc1 (centres undefined)	22
COC(=O)c1ccc(CC(=O)c2ccc(O)cc2O)o1	9
COc1ccc(N2C(=O)c3ccccc3NC2c2ccc(OC)c(CSc3ccccn3)c2)cc1 (centres undefined)	19
Cc1nn2cc(-c3ccc(N)cc3)nc2s1	53
COC(=O)c1c(NC(=O)Cc2cccs2)sc2c1CCCC2	70
Nc1ccc(-n2cnc3cc([N+](=O)[O-])ccc32)cc1	66
O=C(c1cc2ncc(Br)cn2n1)N1CCN(C(=O)c2ccco2)CC1	15
Cc1cc2oc(=O)cc(COC(=O)c3n[nH]c4ccccc34)c2cc1C	20

SMILES	inhibition of ligand binding [%]
CC(C)(C)NC(=O)c1ccc2c(c1)C1C3CCC(C3)C1C(c1ccccc1)N2 (centres undefined)	9
COC1=C/C(=C/c2c(N)n3cc(C)sc3nc2=O)C=CC1=O	10
O=C(CSc1ccc(Cl)cc1)c1ccco1	65
O=c1c(OC2OC(CO)C(O)C(O)C2O)c(-c2ccc(O)c(O)c2)oc2cc(O)cc(O)c12 (centres undefined)	33
CCc1nc2sc3ccccc3c(=O)c2c(=O)n1Cc1ccco1	23
COc1ccc2c(c1)c(=O)oc1cc3oc(C)c(C)c3cc12	16
Cc1ccc2c(c1)c(=O)c1c3n2CCN(C(=O)CCl)C3CC1 (centres undefined)	26
COc1ccc(-c2nc3ccc([N+](=O)[O-])cc3o2)cc1	52
Oc1ccc(-c2cn3c(n2)SCC3)cc1O	28
Cc1nc2sccn2c1-c1nc(-c2cc3ccccc3o2)cs1	22
Nc1c(Cl)cc(Cl)cc1C(=O)OCC(=O)NC1CC1	13
Oc1ccc(-c2nccc(-c3cccs3)n2)cc1	28
Cc1cc(N)ccc1N=Nc1c(C)n(C)n(-c2ccccc2)c1=O	3
CCC(=O)Oc1ccc(/C(CC)=C(\CC)c2ccc(OC(=O)CC)cc2)cc1	86
CCC(=O)Oc1ccc(C(CC)C(CC)c2ccc(OC(=O)CC)cc2)cc1 (centres undefined)	89
O=C(O)C1Nc2c(O)cc(Cl)c([N+](=O)[O-])c2C2C=CCC12 (centres undefined)	20
Nc1ccc(-c2nc3ccc(C(=O)O)cc3s2)cc1	42
O=S(=O)(c1cccc(-c2cn3cccnc3n2)c1)N1CCCCCC1	48
Cc1ccc(Cn2c(NC(=O)c3ccco3)nc3ccccc32)cc1	11
